# Test results taken from PubChem BioAssay AID651958 (The Scripps Research Institute Molecular Screening Center, 2012).
# In all, about 370,000 compounds went through this assay and about 2,000 (0.54%) were called active. Cut-off read from the data, not from the text of the source: active = inhibition above about 30%; inactive = the rest. The list comes from a sample in which actives are over-represented; it also holds similar structures and randomly drawn compounds.
# Test system: Crimean-Congo hemorrhagic fever virus L polyprotein viral ovarian tumor (vOTU) protease domain
# Test: CCHFV vOTU protease inhibitors, primary screen, biochemical, Pep-AMC substrate, fluorescence (AID 651958); note: 0% = vehicle wells with enzyme and 100% = no enzyme wells
# Details: at 11.5 µM, hits give high values
row,Compound,inhibition
1,Cc1ccc(OC(=O)c2c(C)nn(-c3ccccc3)c2C)cc1,-6.31% (inactive)
2,Nc1ccc(N=Nc2ccccc2Cl)c(N)n1,30% (active)
3,COc1cc(CN(C)Cc2nc3cc(C(F)(F)F)ccc3c(=O)[nH]2)ccc1OC(F)F,14.7% (inactive)
4,Oc1ccc(N=Cc2sc3ccccc3c2Cl)cc1,97.4% (active)
5,O=C1C=C(NS(=O)(=O)c2ccccc2)C(=O)c2ccccc21,41.9% (active)
6,COc1cccc(CNC(=O)COC(=O)CN2C(=O)NC3(CCCCC3C)C2=O)c1 (configuration not stated),-7.15% (inactive)
7,O=C(c1ccc(F)cc1)N1CCC(C(=O)N2CCN(S(=O)(=O)c3ccccc3Br)CC2)CC1,-5.29% (inactive)
8,Cc1ccc(C)c(NC(=O)c2cc(-c3cc(C)cc(C)c3O)n[nH]2)c1,-1.49% (inactive)
9,N#Cc1cccc(C(=O)NCC2CCN(C(=O)C(=O)c3cc4ccccc4o3)CC2)c1,5.69% (inactive)
10,COC(=O)c1ccccc1N=Nc1c(C)[nH][nH]c1=O,-9.29% (inactive)
11,CCC(C)(C)NC(=O)C(c1ccc(O)cc1)N(Cc1ccco1)C(=O)CCC(=O)Nc1ccccn1 (configuration not stated),0.91% (inactive)
12,O=C(NCCc1ccc(Cl)cc1Cl)c1cc([N+](=O)[O-])c[nH]c1=O,30.7% (active)
13,COc1ccc2c(c1)CCc1cn3ncc(C#N)c3nc1-2,-345% (inactive)
14,CC(C)[C@H](NC(=O)N1c2ccccc2NC(=O)[C@@H]1C(C)C)C(=O)N[C@H](C(=O)O)c1ccccc1,-2.64% (inactive)
15,CCCNC(=O)C1(C)CCN(C(=O)c2cc(F)ccc2C)C1 (configuration not stated),6.2% (inactive)
16,Cc1cccc(C)c1NC(=O)CNC(=O)Cc1ccc(Br)cc1,-10.5% (inactive)
17,CN1c2ccc(C=O)c3c(C=O)ccc(c23)N(C)C1(C)C,65.2% (active)
18,Cc1cccc(N(C(=O)c2sc(C)nc2C)C(C(=O)NCC2CCCO2)c2ccccc2)c1 (configuration not stated),-8.32% (inactive)
19,COc1ccc(C(C)=O)cc1CSc1nc2nc(C)cc(C)n2n1,-9.62% (inactive)
20,COc1ccc(C(C(=O)NC(C)(C)C)N(C(=O)Cn2nnc3ccccc32)c2ccc(C(C)=O)cc2)cc1O (configuration not stated),21.7% (inactive)
21,COc1ccc(CNCCCNCc2ccc(OC)c(OC)c2)cc1OC,5.96% (inactive)

row,Compound,inhibition
1,Cc1ccc(C23CC4CC(CC(C(=O)NCC(=O)O)(C4)C2)C3)cc1,12.6% (inactive)
2,CCCS(=O)(=O)NC(=O)C1(C)CCCN(C(=O)c2cc(C)on2)C1 (configuration not stated),-4.97% (inactive)
3,CC(=O)Nc1ccc(SCC(=O)Nc2ccccc2Oc2ccccc2)cc1,-1.09% (inactive)
4,CCc1ccc(OCC(=O)NCC(c2ccc(Cl)cc2)N2CCCCC2)cc1 (configuration not stated),31% (active)
5,CC(C)NC(=O)C1(C)CCCCN1Cc1cccc(C(F)(F)F)c1 (configuration not stated),0.49% (inactive)
6,Cc1coc2c(O)cc3c(c12)OC1(N2CCCCC2)C(=O)NCCCC31 (configuration not stated),51.9% (active)
7,O=C(COC(=O)c1ccc([N+](=O)[O-])o1)NC12CC3CC(CC(C3)C1)C2,13.9% (inactive)
8,Cc1ccc(S(=O)(=O)N2CCN(C(=O)c3cccs3)CC2)cc1,-14.5% (inactive)
9,CC(=O)Nc1ccc(NC(=O)CSc2nnnn2C2CCCCC2)cc1,-5.32% (inactive)
10,CCCc1ccc(-c2c(C)sc(NC(=O)c3ccnn3C)c2C#N)cc1,13% (inactive)
11,COC(=O)C[C@H]1C[C@@H]2c3cc(NC(=O)Nc4ccccc4)ccc3O[C@@H]2[C@@H](CO)O1,-2.2% (inactive)
12,Cc1ccc(C)c(OCCC(=O)OCC(=O)NC(=O)NCc2ccccc2)c1,0.04% (inactive)
13,Cc1ccc(NS(=O)(=O)c2ccc3c(c2)n(C)c(=O)c(=O)n3C)c(C)c1,9.52% (inactive)
14,COc1cc(CN2CCCC(C(=O)c3ccc(SC)cc3)C2)cc(Cl)c1O (configuration not stated),2.91% (inactive)
15,Cc1ccnc(NS(=O)(=O)c2ccc(NC(=O)c3oc4ccc(F)cc4c3C)cc2)n1,-2.26% (inactive)
16,CC(Sc1nncn1C)C(=O)Nc1ccccc1-c1ccccc1 (configuration not stated),3.71% (inactive)
17,CCCCCCN1C[C@@H](O)[C@H](n2cc(COC(=O)c3ccccc3)nn2)C[C@@H]1c1ccc(Cl)cc1,-5.93% (inactive)
18,COC(=O)C1=CN(c2c(C)cc(C)cc2C)C(N)=C(C#N)C1c1cccc(F)c1 (configuration not stated),4.61% (inactive)
19,CN1CCN(Cc2nc3cc(NC(=O)COc4ccc([N+](=O)[O-])cc4)ccc3n2C)CC1,33.6% (active)
20,Cc1ccc(S(=O)(=O)N2CCC(=O)N([C@H](COCc3ccccc3)C(C)C)CC2)cc1,3.62% (inactive)
21,S=C(NCCc1ccccc1)N1CCn2cccc2C1c1ccncc1 (configuration not stated),20.5% (inactive)

row,Compound,inhibition
1,CCNC(=O)N1CCCC(C(=O)c2ccc(-c3ccccc3)cc2)C1 (configuration not stated),-6.51% (inactive)
2,CCn1c(O)c(N=NC2=NC(=O)CS2)c2cc(C)ccc21,10.8% (inactive)
3,CC(C)(C)c1ccc(S(=O)(=O)NCC2CCN(C(=O)C(=O)c3cc4ccccc4o3)CC2)cc1,41.9% (active)
4,OCc1nc(CO)n(Cc2ccccc2)n1,-7.04% (inactive)
5,CN1CCN(c2ccncc2S(=O)(=O)N2CCCC2)CC1,-8.15% (inactive)
6,Cc1ccc(CSc2nc3[nH]ncc3c(=O)[nH]2)cc1,-0.35% (inactive)
7,Cc1nc(N)nc(SCc2ccc([N+](=O)[O-])cc2)c1N,-13.9% (inactive)
8,CN1OC[C@@H]2CN(C(=O)c3cccnc3)[C@H](c3ccc(N4CCCCC4)cc3)C[C@@H]21,-0.01% (inactive)
9,Cn1c(=NC(=O)c2ccc3c(c2)OCCO3)sc2cc(S(C)(=O)=O)ccc21,-4.23% (inactive)
10,COc1ccc(F)cc1C(=O)C1CCCN(C(=O)CCc2ccccn2)C1 (configuration not stated),32.7% (active)
11,CNc1nccc(-c2ccc(Cl)cc2)c1C#N,-58.4% (inactive)
12,CCN(CC)C(=O)[C@@H]1C=C2c3cccc4[nH]c(Br)c(c34)C[C@H]2N(C)C1,33.8% (active)
13,Cc1ccc(S(=O)(=O)/N=C2\C=C(NS(=O)(=O)c3ccc(C)cc3)C(=O)c3ccccc32)cc1,77.7% (active)
14,CCCCNC(=O)C1CCC(=O)N1CCc1ccccc1 (configuration not stated),0.15% (inactive)
15,CCc1nc2ccc(C(=O)Nc3ccc(OC)c(OC)c3)cn2c1N(C)C(=O)c1cccc(OC)c1,7.94% (inactive)
16,CC(C)c1ccc(Nc2ncccc2C#N)cc1,7.01% (inactive)
17,CCOC(=O)[C@]12CCC=C1N(Cc1ccco1)C(=O)[C@H](CC(=O)NCc1cccc(C(F)(F)F)c1)C2,15.5% (inactive)
18,CCN(CC)P(=O)(Oc1cccc(C)c1)N(CC)CC,32.4% (active)
19,CC(C)NS(=O)(=O)c1ccc(NC(=O)C2CCCCC2)cc1,-0.67% (inactive)
20,COc1ccc(/C=N/NC(=O)Cn2cc(C(F)(F)F)ccc2=O)cc1,4.22% (inactive)
21,CC(C)Cn1c(N)c(C(=O)NCc2cccs2)c2nc3ccccc3nc21,85.8% (active)

row,Compound,inhibition
1,Cc1ccc(-n2c(SCC(=O)Nc3cccc4ccccc34)nnc2-c2ccccn2)cc1,-2.55% (inactive)
2,CN1[C@H](Cc2ccccc2)COc2cccc(N3CCSCC3)c2S1(=O)=O,-7.16% (inactive)
3,Cc1cc(C(=O)N/N=C/c2ccc(O)c([N+](=O)[O-])c2)c(C)n1-c1ccc(F)cc1,45.6% (active)
4,O=C(NCc1ccc(F)cc1)c1cc(C2CCCCN2C(=O)c2ccccn2)on1 (configuration not stated),11.8% (inactive)
5,N#CC1=C(N)Oc2c(c(=O)oc3ccccc23)C1c1ccccc1OC(=O)c1cccs1 (configuration not stated),2.95% (inactive)
6,CCOC(=O)c1cc2c(=O)[nH]c(C(Cl)(Cl)Cl)nc2o1,-3.85% (inactive)
7,CCOc1cc(NC(=O)CCl)c(OCC)cc1NC(C)=O,11.3% (inactive)
8,Cc1ccc(S(=O)(=O)NC(C(=O)N2CCOCCOCCOCCOCC2)c2ccccc2)cc1 (configuration not stated),-5.21% (inactive)
9,CSCCC(NC(=O)COc1ccccc1)C(=O)N(C)CC(=O)Nc1ccc(C)cc1 (configuration not stated),9.4% (inactive)
10,O=S(=O)(c1ccc(Sc2nnc3ccccn23)nc1)N1CCOCC1,-14.3% (inactive)
11,CC(=O)NS(=O)(=O)c1ccccc1,-12.3% (inactive)
12,COC(=O)c1ccc(CN2C(=O)[C@]3(OCCC=C[C@H]3C)c3c(Br)cccc32)cc1,10.2% (inactive)
13,CCCCC[C@@H]1C=C(C(=O)OCC)[C@H](c2ccccc2)N1S(=O)(=O)c1ccc(C)cc1,11% (inactive)
14,CCOC(=O)N(C)c1c(CC)nc2c(OCc3ccccc3C(=O)OC)cccn12,15.9% (inactive)
15,COc1cc2c(cc1OC)C(Cc1cc(OC)c(OC)cc1[N+](=O)[O-])=NCC2,40% (active)
16,O=C(C(=O)N1CCC(CNS(=O)(=O)Cc2ccccc2)CC1)c1cc2ccccc2o1,-0.44% (inactive)
17,CCN(CC)c1ccc(NC(=O)CN2C(=O)NC3(CCc4ccccc43)C2=O)cc1 (configuration not stated),-2.95% (inactive)
18,Cc1nnc(NC(=O)Nc2ccc(Cl)c(Cl)c2)s1,43.4% (active)
19,O=C(OC(C(=O)NC1CCCC1)c1ccc(F)cc1)c1ccno1 (configuration not stated),-21.1% (inactive)
